The campaign covered roughly 48,000 compounds. About 13,000 (27%) showed an effect of 50% or more. The list shows a part of the results.
What follows are compounds tested on Wolbachia pipientis (assay: Anti-Wolbachia Cell-Based Screen). Details: 5 µM.
Assay type: functional
Design: scale not given: in the data most compounds retested in dose-response had high values

Going from `OCCN(Cc1cccnc1)c1cnc2ccccc2n1` to `CN(Cc1cccnc1)c1nc(-c2ccccn2)nc2c1CCNCC2`, the “Percent Effect” value rises from -10.33% to -5.428%.

Going from `COCC(=O)N1CCCC2(COCCN(CCN(C)C)C2)C1.O=C(O)C(F)(F)F.O=C(O)C(F)(F)F` (stereo unspecified) to `COCC(=O)N1CCOCC2(CCN(Cc3cccs3)C2)C1.O=C(O)C(F)(F)F` (stereo unspecified), the “Percent Effect” value rises from -43.45% to 92.34%.

Going from `COCCC(=O)N1CCC2(CCN(Cc3ccc(C)cc3)CC2)C1.O=C(O)C(F)(F)F` to `COCCC(=O)N1CCOCC2(CCN(Cc3cccs3)C2)C1.O=C(O)C(F)(F)F` (stereo unspecified), the “Percent Effect” value rises from -24.32% to 93.92%.

Compared with `COCCN1CCC2(COCCN(C(=O)Cc3cccs3)C2)C1.O=C(O)C(F)(F)F` (stereo unspecified), `O=C(O)C(F)(F)F.O=C(c1ncccn1)N1CC[C@H]2OCC[C@@]2(COc2ccccn2)C1` is lower in “Percent Effect” value: 3.842% for the first, -10.25% for the second.

First: Cc1nc(CC2CCCN(Cc3nc4ccccc4c(=O)[nH]3)C2)no1 (stereo unspecified)
Second: COc1cc2c(nn1)CCN(Cc1nc(Cc3ccccc3)no1)C2
The “Percent Effect” value of the first is lower: -3.308% for the first, -1.36% for the second.

Compared with `CSCc1cccc(S(=O)(=O)NCCCn2ccnc2)c1`, `CCC(=O)NCC(Cc1cccc(F)c1)n1cccc1` (stereo unspecified) is higher in “Percent Effect” value: -11.24% for the first, -1.872% for the second.

Compared with `O=C(COCc1ccccc1)N1CCN(c2ccc(Cl)cn2)CC1`, `O=C(CCc1nccs1)N1CCN(c2ccc(Cl)cn2)CC1` is higher in “Percent Effect” value: 1.398% for the first, 142.1% for the second.

Compared with `O=C(CCc1nccs1)N1CCN(c2ncccn2)CC1`, `O=C(CCc1nccs1)N1CCN(c2ccccn2)CC1` is higher in “Percent Effect” value: -7.196% for the first, 104.9% for the second.

Compared with `O=C(CCc1nccs1)N1CCN(c2cccnn2)CC1`, `O=C(CCc1nccs1)N1CCN(c2ccc(Br)cn2)CC1` is higher in “Percent Effect” value: 5.775% for the first, 15.4% for the second.

Compared with `COc1cc(C)nc(N2CCN(C(=O)CCc3nccs3)CC2)n1`, `Cc1csc(N2CCN(C(=O)CCc3nccs3)CC2)n1` is higher in “Percent Effect” value: -2.127% for the first, 0.8841% for the second.

Compared with `O=C(CCc1nccs1)N1CCN(c2nccs2)CC1`, `O=C(CCc1nccs1)N1CCN(c2ccccc2F)CC1` is lower in “Percent Effect” value: 116.1% for the first, -6.443% for the second.

Compared with `N#Cc1ccccc1N1CCCN(C(=O)CCc2nccs2)CC1`, `Cc1ccc(N2CCCN(C(=O)CCc3nccs3)CC2)nn1` is higher in “Percent Effect” value: 6.343% for the first, 105.9% for the second.

Going from `Cc1nnc(CNC(=O)[C@@H]2C[C@H](NC(=O)C(C)(C)C)CN2C)[nH]1` to `CC(C)(C)OC(=O)N1CC(CC(=O)NCc2ccnc(C3CC3)c2)C1`, the “Percent Effect” value falls from -6.748% to -29.57%.

Compared with `CCOCCC(=O)N(Cc1ccncc1)C(C)CC` (stereo unspecified), `CCCC(C#N)NC(=O)CCCOc1cccc(C(C)=O)c1` (stereo unspecified) is higher in “Percent Effect” value: -2.407% for the first, 17.87% for the second.

First: CC(=O)N[C@@H](CC(C)C)C(=O)N1CCC(n2cc(C(C)(C)N)nn2)CC1
Second: CC(NCCN1CCC(N(C)C)CC1)c1ccc(Cl)s1 (stereo unspecified)
The “Percent Effect” value of the first is higher: 10.18% for the first, 1.149% for the second.

Going from `Cc1n[nH]c(C)c1NC(=O)CN(CC(O)c1ccc(F)cc1)C1CC1` (stereo unspecified) to `CC(C)Cc1cc(C(=O)NCC(c2ccc(F)cc2)N(C)C)n(C)n1` (stereo unspecified), the “Percent Effect” value falls from -1.217% to -14.68%.

Compared with `CCS(=O)(=O)N1CCOC2(CCCN(c3cccc(C#N)c3)C2)C1` (stereo unspecified), `N#Cc1cccc(Oc2ccc(CN3CCCC3)cc2Cl)n1` is higher in “Percent Effect” value: -4.449% for the first, 1.122% for the second.

Going from `Cc1cc(C)c(CNC(=O)NCCOc2ccc3c(c2)CCC3)c(=O)[nH]1` to `O=C(NCCC1CCCCO1)c1cc(COc2ccccc2F)[nH]n1` (stereo unspecified), the “Percent Effect” value rises from -6.999% to 0.1687%.

Compared with `CN(Cc1nncn1C)C(=O)c1cc(COc2ccccc2F)[nH]n1`, `CN(CC1(CO)CCC1)C(=O)c1cc(COc2ccccc2F)[nH]n1` is higher in “Percent Effect” value: -12.02% for the first, 109.5% for the second.

Compared with `O=C(NCCN1CCOCC1)c1cc(COc2ccccc2F)[nH]n1`, `O=C(NCc1nc[nH]n1)c1cc(COc2ccccc2F)[nH]n1` is lower in “Percent Effect” value: -10.47% for the first, -17.12% for the second.

First: CN(CC1(CO)CCCC1)C(=O)c1cc(COc2ccccc2F)[nH]n1
Second: CN(Cc1noc2c1CCCC2)C(=O)CN1C(=O)COc2ccccc21
The “Percent Effect” value of the first is higher: 101.7% for the first, -4.066% for the second.

First: O=C(N[C@@H]1CNCCC[C@H]1O)c1ccc(OCCN2CCOCC2)cc1
Second: O=C(N[C@@H]1CNCCC[C@H]1O)c1ccc(OCCN2CCCC2)cc1
The “Percent Effect” value of the first is higher: 0.8179% for the first, 0.07573% for the second.

Compared with `CO[C@@H]1CC[C@@H](NC(=O)c2ccc(OCCN3CCCC3)cc2)[C@H]1O`, `COc1ccc(Oc2ncccc2F)cc1CN1CCCC1` is lower in “Percent Effect” value: 109.4% for the first, -25.38% for the second.

First: c1cn(CCc2c[nH]cn2)c(-c2cc(CN3CCCC3)cs2)n1
Second: Fc1cccnc1Oc1cc(F)c(CN2CCCC2)c(Cl)c1
The “Percent Effect” value of the first is lower: -0.5916% for the first, 96.1% for the second.

Going from `Cl.Fc1ccccc1Cn1c(C2CCNCC2)cc2cccnc21` to `Cl.Fc1cccc(F)c1Cn1c(C2CCNCC2)cc2cccnc21`, the “Percent Effect” value falls from 115.9% to 115.5%.

First: Cl.Fc1cccc(F)c1Cn1c(C2CCCNC2)cc2cccnc21 (stereo unspecified)
Second: Fc1cccnc1Oc1cc(F)c(CN2CCCC2)c(F)c1
The “Percent Effect” value of the first is higher: 125.8% for the first, 105.5% for the second.

Compared with `Cl.c1cnc2c(c1)cc(C1CCOCC1)n2CCN1CCOCC1`, `COc1cc(Oc2ncccc2C(F)(F)F)ccc1CN1CCCC1` is higher in “Percent Effect” value: -3.513% for the first, 7.614% for the second.

First: NS(=O)(=O)c1ccc(NCc2ccccc2F)cc1C(F)(F)F
Second: Cl.Fc1ccccc1CNc1ccnc(C2CCNCC2)c1
The “Percent Effect” value of the first is lower: -7.773% for the first, 96.16% for the second.

Going from `COC(=O)c1ccc(S(=O)(=O)N(C)CC(N)=O)c(Cl)c1` to `CN(CC(N)=O)Cc1ccc(F)cc1Cl`, the “Percent Effect” value falls from -3.285% to -24.21%.

Going from `Cc1cnn(CC2CCCN2Cc2cc(=O)n3cccc(C)c3n2)c1` (stereo unspecified) to `Cc1cnn(CCCn2ncc(N3CCC(CN)C3)cc2=O)c1` (stereo unspecified), the “Percent Effect” value falls from 6.367% to -3.735%.

First: COc1ccc2c(c1)CCCC2CC(=O)O (stereo unspecified)
Second: CCCn1cnnc1CNC(=O)C1COc2ccc(OC)cc2C1 (stereo unspecified)
The “Percent Effect” value of the first is higher: -1.038% for the first, -4.97% for the second.

First: O=C(NC1CCC1)[C@H]1C[C@@H]2[C@@H](C1)OCCN2CC1CC1.O=C(O)C(F)(F)F
Second: CC(=O)N1C[C@@H]2CC[C@H](C1)N(C(=O)CCc1n[nH]c3c1CCCC3)C2
The “Percent Effect” value of the first is higher: -6.466% for the first, -10.18% for the second.

Going from `Cc1cc(-n2cncn2)ccc1C(=O)N(CC(F)(F)F)C(C)C` to `CC(C(N)=O)N(C)CCCc1cc(-c2ccc(F)cc2)n(C)n1` (stereo unspecified), the “Percent Effect” value rises from -3.659% to 117.2%.

Compared with `Cc1nc(-c2ccccc2)sc1CSCCC(N)=O`, `CC(C(N)=O)N(C)CCCc1cc(-c2ccccc2)no1` (stereo unspecified) is lower in “Percent Effect” value: 7.014% for the first, -1.184% for the second.

Going from `COc1nc2c(cc1C(=O)N(C)Cc1n[nH]c3c1CCCC3)CCC2` to `CC1=C(C(=O)N(C)Cc2n[nH]c3c2CCCCC3)C(C)NC(=O)N1` (stereo unspecified), the “Percent Effect” value rises from -1.669% to 97.58%.

Going from `O=C(NCc1n[nH]c2c1CCCCC2)c1cnn2c1CCCC2` to `CCCn1ncc(C(=O)NCc2n[nH]c3c2CCCCC3)c1C`, the “Percent Effect” value rises from -12.98% to -11.8%.

First: CC1=C(C(=O)N(C)Cc2noc3c2CCCC3)C(C)NC(=O)N1 (stereo unspecified)
Second: CC1=C(C(=O)NCCc2n[nH]c3c2CCCC3)C(C)NC(=O)N1 (stereo unspecified)
The “Percent Effect” value of the first is lower: 99.57% for the first, 140.8% for the second.

First: CN(Cc1noc2c1CCCC2)C(=O)C1CCOc2ccccc2C1 (stereo unspecified)
Second: O=C(NCc1ccccc1CN1CCCCCC1)Nc1nncs1
The “Percent Effect” value of the first is lower: -27.45% for the first, -11.94% for the second.

First: COCCCC1CCCN(C(=O)CCc2csc(N)n2)C1 (stereo unspecified)
Second: CCc1csc(CNC2CCN(Cc3ccccc3)C2)n1 (stereo unspecified)
The “Percent Effect” value of the first is higher: 18.03% for the first, -41.87% for the second.

Going from `Cc1cccc(=O)n1CCCNc1nc(N(C)C)nc2c1CCNCC2` to `Cc1cccc(Nc2ccc(C3CCN(Cc4ncc[nH]4)CC3)nc2)n1`, the “Percent Effect” value rises from -26.54% to 108.6%.

First: O=C(O)C(F)(F)F.O=C(c1ccccc1-c1ccccc1)N1C[C@@H]2CNC[C@]2(C(=O)O)C1
Second: CN(CC(=O)NS(=O)(=O)c1ccc(F)cc1)Cc1ccccc1
The “Percent Effect” value of the first is higher: 7.106% for the first, -17.38% for the second.

First: Fc1cc(Oc2ccc(C(F)(F)F)cn2)cc(F)c1CN1CCCC1
Second: N#Cc1ccc(Oc2cc(F)c(CN3CCCC3)c(F)c2)nc1
The “Percent Effect” value of the first is lower: -0.6803% for the first, 28.32% for the second.

Going from `COc1ccc(Oc2ncccc2C(F)(F)F)cc1CN1CCCC1` to `N#Cc1cccnc1Oc1cc(F)c(CN2CCCC2)c(Cl)c1`, the “Percent Effect” value rises from 21.25% to 85.58%.

Compared with `O=c1[nH]c(=O)n(CC(O)c2ccccc2Cl)cc1Cl` (stereo unspecified), `CCC(O)Cn1nc(-c2ccc(C(=O)O)cc2)cc1-c1cccc(F)c1` (stereo unspecified) is higher in “Percent Effect” value: -2.887% for the first, 112% for the second.

Going from `CCCc1n[nH]c(C2CN(Cc3ncc[nH]3)CCO2)n1` (stereo unspecified) to `CC(C)(C)c1n[nH]c(C2CN(Cc3ncc[nH]3)CCO2)n1` (stereo unspecified), the “Percent Effect” value falls from 0.7755% to -4.416%.

First: Clc1cc(Cl)cc(CN2CCC(NCc3ncc[nH]3)CC2)c1
Second: Brc1ccc(CN2CCC(NCc3ncc[nH]3)CC2)cc1
The “Percent Effect” value of the first is higher: 21.36% for the first, 0.1556% for the second.

First: CCCc1nnc([C@H]2CCN(Cc3ncc[nH]3)C2)o1
Second: Cn1cncc1-c1nnc([C@H]2CCN(Cc3ncc[nH]3)C2)o1
The “Percent Effect” value of the first is higher: 2.62% for the first, -1.708% for the second.

Compared with `Fc1ccc(Nc2ccc(C3CCN(Cc4ncc[nH]4)CC3)nc2)nc1`, `Cc1cc(Nc2ccc(F)cn2)cc(C2CCN(Cc3ncc[nH]3)C2)n1` (stereo unspecified) is lower in “Percent Effect” value: 114.5% for the first, 87.11% for the second.

Compared with `CCC(O)CN1CCN(C(=O)c2ccn(-c3cccc(F)c3)n2)CC1` (stereo unspecified), `NC(=O)NC(=O)CCn1ccc(-c2ccc(F)cc2)n1` is higher in “Percent Effect” value: -17.79% for the first, -9.81% for the second.

Going from `CN(CCCc1cc(-c2ccc(F)cc2)n[nH]1)C(=O)CCn1cncn1` to `CN(CCCc1cc(-c2ccc(F)cc2)n(C)n1)CC(N)=O`, the “Percent Effect” value rises from -5.05% to 124.4%.

In the case of `CN(CCCc1cc(-c2ccc(F)cc2)n(C)n1)CC(=O)NC(N)=O`, the “Percent Effect” value is reported as 129.4%.
